In this test the target is Voltage-dependent N-type calcium channel subunit alpha-1B (Homo sapiens) (UniProt Q00975). As to the kind of experiment: inhibitors of Mint1-CaV2.2 protein interaction, biochemical, HTRF (AID 2073). The settings on record: at 20 µM, stronger effect = higher value. Background: In TR-FRET formats the signal depends on donor and acceptor labels being close together.

Among all 290,000 compounds or so, about 570 (0.2%) were called active. Not shown: some 1% with an inconclusive outcome. Cut-off read from the data, not from the text of the source: active = inhibition mostly above about 51% (no sharp cut-off); inconclusive = no clear call, values can overlap the other calls; inactive = mostly below about 53%. The list comes from a sample in which actives are over-represented; it also holds similar structures and randomly drawn compounds.

Chain of Voltage-dependent N-type calcium channel subunit alpha-1B (Homo sapiens) (Q00975 whole entry, looked up): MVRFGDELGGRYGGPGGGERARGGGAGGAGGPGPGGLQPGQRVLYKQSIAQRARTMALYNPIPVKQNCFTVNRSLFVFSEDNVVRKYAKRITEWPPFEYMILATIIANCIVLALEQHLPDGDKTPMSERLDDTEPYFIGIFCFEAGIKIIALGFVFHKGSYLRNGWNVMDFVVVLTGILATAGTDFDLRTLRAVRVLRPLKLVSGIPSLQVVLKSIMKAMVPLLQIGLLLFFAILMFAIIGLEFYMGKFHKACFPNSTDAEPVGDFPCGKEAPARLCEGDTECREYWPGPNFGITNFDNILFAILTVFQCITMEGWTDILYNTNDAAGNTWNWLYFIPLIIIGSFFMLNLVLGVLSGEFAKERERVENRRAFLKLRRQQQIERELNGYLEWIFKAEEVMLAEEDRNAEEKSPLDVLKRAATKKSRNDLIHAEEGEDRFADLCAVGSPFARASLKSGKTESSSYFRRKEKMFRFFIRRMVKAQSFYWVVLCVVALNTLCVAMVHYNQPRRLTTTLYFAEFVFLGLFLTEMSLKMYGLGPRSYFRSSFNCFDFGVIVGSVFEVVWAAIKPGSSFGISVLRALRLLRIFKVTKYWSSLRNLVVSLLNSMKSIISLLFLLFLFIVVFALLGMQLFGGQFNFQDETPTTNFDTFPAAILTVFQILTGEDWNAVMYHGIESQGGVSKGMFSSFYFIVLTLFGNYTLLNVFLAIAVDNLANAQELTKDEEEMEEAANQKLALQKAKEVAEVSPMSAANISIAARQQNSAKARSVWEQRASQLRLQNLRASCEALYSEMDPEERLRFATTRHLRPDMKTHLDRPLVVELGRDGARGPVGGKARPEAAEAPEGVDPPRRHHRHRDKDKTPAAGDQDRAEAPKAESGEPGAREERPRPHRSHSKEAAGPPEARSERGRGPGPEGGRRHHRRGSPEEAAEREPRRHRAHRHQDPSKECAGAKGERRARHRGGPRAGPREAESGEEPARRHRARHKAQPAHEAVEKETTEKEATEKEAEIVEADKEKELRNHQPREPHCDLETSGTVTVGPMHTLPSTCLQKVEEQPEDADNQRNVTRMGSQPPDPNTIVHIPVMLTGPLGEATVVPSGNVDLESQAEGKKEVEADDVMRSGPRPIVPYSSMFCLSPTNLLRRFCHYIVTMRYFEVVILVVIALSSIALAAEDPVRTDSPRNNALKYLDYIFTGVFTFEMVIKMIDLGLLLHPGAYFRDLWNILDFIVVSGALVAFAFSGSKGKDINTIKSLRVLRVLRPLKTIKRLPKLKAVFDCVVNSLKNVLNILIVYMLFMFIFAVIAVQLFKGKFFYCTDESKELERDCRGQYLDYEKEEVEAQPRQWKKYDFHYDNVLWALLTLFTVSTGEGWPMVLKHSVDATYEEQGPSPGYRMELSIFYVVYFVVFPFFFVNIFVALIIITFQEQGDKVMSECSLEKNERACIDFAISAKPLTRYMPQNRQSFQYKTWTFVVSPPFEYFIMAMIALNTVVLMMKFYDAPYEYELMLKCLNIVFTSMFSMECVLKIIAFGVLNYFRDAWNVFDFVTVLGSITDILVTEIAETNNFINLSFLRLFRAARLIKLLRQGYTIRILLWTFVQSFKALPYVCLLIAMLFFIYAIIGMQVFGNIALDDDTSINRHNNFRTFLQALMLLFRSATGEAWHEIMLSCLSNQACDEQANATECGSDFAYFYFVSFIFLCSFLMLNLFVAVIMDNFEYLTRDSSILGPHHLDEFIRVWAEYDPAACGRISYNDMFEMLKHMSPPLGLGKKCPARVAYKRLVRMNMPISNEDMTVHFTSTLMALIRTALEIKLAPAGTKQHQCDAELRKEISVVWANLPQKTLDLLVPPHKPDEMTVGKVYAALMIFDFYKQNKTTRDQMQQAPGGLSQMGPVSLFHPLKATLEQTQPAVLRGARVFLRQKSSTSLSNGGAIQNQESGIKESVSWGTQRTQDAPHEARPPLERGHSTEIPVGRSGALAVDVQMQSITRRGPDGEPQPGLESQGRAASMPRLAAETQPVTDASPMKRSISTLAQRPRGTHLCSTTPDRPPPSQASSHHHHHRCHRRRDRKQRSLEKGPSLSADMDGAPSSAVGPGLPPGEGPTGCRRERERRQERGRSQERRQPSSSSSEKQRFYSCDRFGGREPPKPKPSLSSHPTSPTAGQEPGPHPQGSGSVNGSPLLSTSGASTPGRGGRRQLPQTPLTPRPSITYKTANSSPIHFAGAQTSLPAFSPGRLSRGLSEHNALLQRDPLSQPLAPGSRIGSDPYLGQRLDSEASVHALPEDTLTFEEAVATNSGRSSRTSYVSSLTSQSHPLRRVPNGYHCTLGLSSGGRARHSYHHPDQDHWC

As usually defined, the inhibition is the drop in the measured response relative to a control, in per cent. Take `N#C/C(C(N)=O)=c1/ccc2c(c1)N1C3=C(CCCC3)CC3CCCCC31N=2` (stereo not drawn): the inhibition is -26.9% (inactive). Take `COc1cc(/C=C2\SC(=Nc3ccccc3)N(CCc3c[nH]c4ccccc34)C2=O)ccc1OC(C)C(=O)O` (stereo not drawn): the inhibition is 6.2% (inactive).

Regarding `Cc1ccc(/C=C(\CCC(=O)O)c2nc3ccccc3s2)cc1[N+](=O)[O-]`, the inhibition is 7% (inactive). Still for that read-out and setting: as for `Cc1cc(C)cc(NC(=S)Nc2cccc3cnccc23)c1`, the figure is 16.7% (inactive).

As for `O=C(Nc1ccc2c(c1)nc1n2CCN(C2CCCCC2)C1)NC1CCCCC1`, the inhibition is 11.3% (inactive). Same read-out and setting: as for `CN(C)C(=O)CCC(=O)N1CCCC(N2CCN(c3cccc(C(F)(F)F)c3)CC2)C1` (stereo not drawn), the figure is 5.4% (inactive); as for `C[C@H]1c2cccc(O)c2C(O)=C2C(=O)[C@]3(O)C(O)=C(C(N)=O)C(=O)[C@@H](N(C)C)[C@@H]3[C@@H](O)[C@@H]21`, 13.4% (inactive); as for `CCCOc1cccc(C(=O)O)c1`, -5.1% (inactive).

On to `COC(=O)c1sccc1NC(=O)c1ccc(C(C)C)cc1`, for which the inhibition is 1% (inactive).

Consider `O=C(NCCN1CCOCC1)/C(=C\c1ccccc1Cl)NC(=O)c1ccccc1`, for which the inhibition was 9.8% (inactive). Still for that read-out and setting: then `CC(C)N(C(=O)Nc1ccc2nsnc2c1)C(C)C`, with 60.7% (active); and `CCN(CC)S(=O)(=O)c1cc(C(=O)OCC(=O)Nc2cccc(Br)c2)ccc1F`, with -2.8% (inactive); and `CCOC(=O)c1ccc(N2C(=O)c3n[nH]c(C)c3C2c2ccco2)cc1` (stereo not drawn), with -2.1% (inactive).

As for `CC(C)c1csc(CN2CCN(Cc3ccccc3)C(CCO)C2)n1` (stereo not drawn), the inhibition was 11.5% (inactive). Same read-out and setting: as for `O=C(NCCc1c[nH]c2ccccc12)C(F)(F)C(F)F`, the figure is -6.3% (inactive); as for `COc1ccc(/C=C(\NC(=O)/C=C/c2ccco2)C(=O)NCCc2nc3ccccc3[nH]2)cc1`, 52.5% (active). On the same count and under the same terms, as for `O=C(NCc1ccc(Cl)cc1)c1nccnc1CO`, the figure is 11.8% (inactive).

On to `Cc1ccc(Nc2nc(-c3ccc(C)cc3)c(CC(=O)O)s2)cc1`, for which the inhibition was 14.4% (inactive). Still for that read-out and setting: then `CC(C)CCN1C(Nc2ccccc2)=NC[C@@H]1C`, with 2.7% (inactive); and `Cc1ccc(CNC(=O)CN2C(=O)NC(C)(c3ccccc3Cl)C2=O)cc1` (stereo not drawn), with 6.8% (inactive). Same read-out and setting: then `Cc1[nH]c2ccccc2c1/C=N/Nc1nncn1N`, with -14.7% (inactive); and `COc1cccc(C(=O)NC2CC3CCCC(C2)N3CC(=O)Nc2ccccc2)c1` (stereo not drawn), with 55% (active). Still for that read-out and setting: then `O=[N+]([O-])c1ccc(N/N=C/c2sc(N3CCOCC3)nc2-c2ccccc2)c(S(=O)(=O)Nc2ccccc2Cl)c1`, with 30.5% (inactive); and `CS(=O)(=O)Nc1cccc2[nH]ncc12`, with 6.1% (inactive). Take `CCCn1c(SCC(=O)N2c3ccc(F)cc3CCC2C)nnc1-c1ccccn1` (stereo not drawn): the inhibition was 7% (inactive). For the molecule `O=C(Nc1ccccc1)c1ccc2nc(-c3ccco3)c(-c3ccco3)nc2c1`, the inhibition is 57.1% (inactive). Moreover, the inhibition (measured here: average of repeat tests) is -4.3%. For the molecule `O=c1cc2c(=O)oc3cc(O)c(O)oc3c2c(O)c1O`, the inhibition was 70% (active).

Source of the values: PubChem BioAssay AID2073 (Sanford-Burnham Center for Chemical Genomics, 2009).
